Screen size: about 1,400 compounds; about 380 (27%) were called active. Some of the results follow. Values without a mark were called inactive.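 The calls were made as follows: active = mean inhibition above 50% across duplicate retests at 10 µM; inactive = the rest.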

This experiment in a line: inhibition of NALP1/ASC/caspase-1 reporter signal in yeast, confirmation, NALP1 inhibitor project, S. cerevisiae, luminescence, single concentration (AID 488841).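 Also: plate controls were DMSO in galactose medium for no effect and cells in plain SD medium for full effect.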 The settings on record: S. cerevisiae NALP1/ASC/Caspase-1 reporter, beta-gal luminescence; at 10 µM; stronger effect = higher value.
Regarding `CC(Cc1ccccc1)NC(=O)/C=C/c1ccc(Cl)cc1` (centres undefined), the inhibition (in general, the relative decrease from the control value, in per cent) is 50% (active). In the case of `Nc1c2c(nc3sc4c(c13)CCCC4)CCCCC2`, the inhibition is 40.5%. For `CN1C2CCC1/C(=C/c1ccccn1)C(=O)/C2=C\c1ccccn1`, the inhibition was 98% (active). For the compound `c1ccc2sc(NC3=NCCN3)nc2c1`, the inhibition was 99.8% (active). On to `COCCNCCOc1ccc(C(C)(C)c2ccccc2)cc1`, for which the inhibition was 50.5% (active).

As to `CC1(C)C[C@H]2C=C(C=O)[C@]3(C=O)C[C@]3(C)[C@H]2C1`, the inhibition was 32.4%. With `COc1cc(/C=C(/C)[N+](=O)[O-])ccc1OCc1ccccc1Cl` the figure was 73.4% (active); with `O=C(c1ccccc1)C(CN1CCCC1)c1ccccc1` (centres undefined), 27.6%; with `CC1CCCC(C)N1/N=C/c1c[nH]c2ccc(Br)cc12` (centres undefined), 19.6%.

Turning to `Nc1c2c(nc3sc4c(c13)CCCCC4)CCCC2`, the inhibition is 84.5% (active). For `Cc1cccc(N2C(=O)NC(=O)/C(=C/c3ccc([N+](=O)[O-])o3)C2=O)c1`, the inhibition was 31.1%. Turning to `Nc1ccc(C2(c3ccc(N)cc3)CN3CCC2CC3)cc1`, the inhibition is 25.7%. Consider `Cc1ccc(C)c(NC(=S)NCCc2cnc[nH]2)c1`, for which the inhibition is 23.7%. In the case of `Clc1ccc2nc3c(c(-c4ccccc4)c2c1)CNCC3`, the inhibition was 46%. For `CCCCN(Cc1ccccc1)C1CCN(CCc2ccccc2)CC1`, the inhibition was 55.1% (active). `Fc1ccc(C(OCCN2CCCC2)c2ccc(Br)cc2)cc1` (centres undefined): the inhibition is 49.5%. In the case of `CC(C)NS(=O)(=O)c1ccc(OCC(=O)N2CCN(C)CC2)cc1`, the inhibition was 4.2%.

As for `CSc1ncc(Cl)c(C(=O)O)n1` (tested in a mixture with another compound), the inhibition was 21.1%.

`CN1CCN(c2ccc(N)c(N3CCN(C)CC3)c2)CC1`: the inhibition is 33.6%.

Regarding `N#CCCn1cc(C(=O)NCc2ccccc2)c(-c2ccccc2)n1`, the inhibition is 37.1%. On to `O=C(c1cc2c(s1)-c1ccccc1OC2)N1CCC2(CC1)OCCO2`, for which the inhibition is 35.5%.

`Nc1cc(Cl)c2nonc2c1[N+](=O)[O-]`: the inhibition was 62.5% (active).

Consider `CC(Cc1ccccc1Sc1ccccc1)N(C)C` (centres undefined), for which the inhibition is 34.8%. As for `Cc1cc2ccccn2c1C(C[N+](=O)[O-])c1c(F)cccc1Cl` (centres undefined), the inhibition was 71% (active). Consider `O=C1/C(=C/c2cccc([N+](=O)[O-])c2)N2CCC1CC2`, for which the inhibition was 46.3%. Turning to `CC(C)CCn1c(=O)c(C(=O)NCc2ccco2)c(O)c2ccccc21`, the inhibition is 35%. The result for `C[C@H]1C[C@@H](C)C(=O)[C@@H]([C@H](O)CC2CC(=O)NC(=O)C2)C1` reads 99.8% (active); that for `CCCCCn1c(=O)c(C(=O)Nc2nc3ccccc3[nH]2)c(O)c2ccccc21`, 23.1%; that for `Cc1ccc(-c2nc(N3CCOCC3)s[n+]2-c2ccccc2)cc1`, 40.2%. In the case of `Cc1ccc(/C=C2\C(=O)NC(=O)N(CC3CCCO3)C2=O)s1` (centres undefined), the inhibition was 36.6%. In the case of `Cc1ccc(Cn2cc(C=O)c(-c3ccc(C)cc3)n2)cc1`, the inhibition was 59.5% (active). With `CCOc1cc(CNCCc2c[nH]c3ccccc23)cc(Cl)c1OCC`, the inhibition was 48%. With `CCOCCN1CCN(c2nnc3n2-c2ccc(Cl)cc2C(c2ccccc2Cl)=NC3)CC1`, the inhibition is 32.9%. As to `O=C1/C(=C/c2cc3c(cc2Cl)OCO3)N2CCC1CC2`, the inhibition is 47.5%. As for `CN1/C(=C\C=C\C2=[N+](C)c3ccc4ccccc4c3C2(C)C)C(C)(C)c2ccccc21`, the inhibition is 100% (active). Regarding `Cc1ccc(S(=O)(=O)NC(CC(=O)N2CCC3(CC2)OCCO3)c2ccco2)cc1` (centres undefined), the inhibition is 37.2%.

Regarding `CN[C@H]1C[C@H]2O[C@@](C)([C@H]1OC)n1c3ccccc3c3c4c(c5c6ccccc6n2c5c31)C(=O)NC4`, the inhibition is 99.7% (active).

Turning to `CNC(=O)Oc1ccc2ncccc2c1`, the inhibition was 35.5%. Consider `COc1cc2c(cc1OC)CN(c1ccc([N+](=O)[O-])c(C(F)(F)F)c1)CC2`, for which the inhibition was 45.4%.

The values above are taken from PubChem BioAssay AID488841 (Sanford-Burnham Center for Chemical Genomics, 2010).
